Source: PubChem BioAssay (National Center for Advancing Translational Sciences (NCATS))
TDP-43 yeast inh: TDP-43 toxicity inhibition in yeast | TDP-43 expressing yeast growth rescue, BacTiter-Glo, 24 h | 1.8% of 410,000 active | Potency, µM (series often up to 46.1 µM), inactives show top-dose growth rescue (activation), actives largely listed as activators; note: % of control where 0% means no effect; nearly all actives have a fitted effect of over 50% in size
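Readout is BacTiter-Glo luminescence of cell growth, so inhibitors register as activators. TDP-43-expressing yeast at OD600=0.02 in galactose medium, after raffinose pregrowth to mid-log, were incubated with compound for 24 hr at 30 deg C.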
FUS suppressor: rescues growth of FUS-expressing yeast | Potency, µM (top dose mostly 76.6 µM), actives largely listed as activators | AID 1347120 | S. cerevisiae FUS-expressing, growth rescue, OD600, 24 h | 0.24% of 390,000 active;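 note: plate controls were DMSO vehicle for no effect and reference control for full effect; nearly all actives have a fitted effect of over 55% in size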
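Restored growth of FUS-toxic S. cerevisiae, read as 600 nm absorbance after 24 h at 30C in galactose medium (starting OD 0.005). Controls CP55940 and DMSO.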
Abeta yeast res: restores growth of yeast expressing A-beta42 peptide. 0.063% of 410,000 active. AID 1347071. Potency, µM (highest dose often 46.1 µM), most hits filed as activators. yeast expressing A-beta42, growth rescue, OD600, 48 h; response scale: 0% DMSO, 100% iron-clioquinol control; note: nearly all actives have a fitted effect of over 55% in size
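Growth rescue measured by 600 nm absorbance after 48 h yeast culture at 30 C with compound. Values normalized between DMSO and an equimolar ferric chloride plus clioquinol control.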
aSyn rescue: rescues yeast growth from alpha-synuclein toxicity; Yeast expressing alpha-synuclein, growth rescue, BacTiter-Glo, 24 h; 0.14% of 370,000 active; Potency, µM (titrated, usually from 46.1 µM), for the others: at the top dose growth rescue (activation), usual class: activators; AID 652106; note: % of control where 0% means no effect; nearly all actives have a fitted effect of over 65% in size
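Rescue of yeast growth: cells expressing toxic alpha-synuclein, induced in galactose at OD600 0.02, incubated with compound 24 h at 30 C. ATP luminescence quantified growth; inhibitors of toxicity appear as activators.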
Active calls of the source: *; i = inactive; u = inconclusive; x = no result given; [ ] = dose if it differs, or a comment. This is a sample that favours compounds with a hit; in the whole collection about 2.1% have one here. Calls come from the whole dose curve; as a rule, active = well fitted curve in the direction sought with a large enough effect; inconclusive = small, poorly fitted or top-dose-only effect, or another doubt; inactive = no such curve, though single readings can be large; an effect the other way counts as inactive or inconclusive. Potency is the fitted concentration of half-maximal effect.

SMILES	TDP-43 yeast inh	FUS suppressor	Abeta yeast res	aSyn rescue
COc1ccccc1Cc1c(-c2ccc(F)cc2)nc2c(C)cc(Br)cn12	u	i	i	22.7%
Cc1ccc(CCNS(=O)(=O)c2cc(-c3cc(C)no3)ccc2C)cc1	22.4µM*	i	i	x
CCOc1ccc(S(=O)(=O)NCCc2csc(-c3ccc(Cl)cc3)n2)cc1	22.4µM*	u	i	x
CCn1c(NC(=O)c2ccccc2)nc2ccccc21	u	i	i	3.4%
CCc1c(C)nc2nncn2c1Nc1ccc(C(C)C)cc1	12.6µM*	i	i	x
S=c1[nH]c(-c2ccccc2)cn1-c1ccccc1	12.6µM*	i	12.6µM*	0.2%
C=CCN1[C@H](C)COc2cc(N3CCSCC3)ccc2S1(=O)=O	x	i	x	x
CC(=O)c1c(C)oc2c1C(=O)c1ccccc1C2=O	5.01µM*	x	i	-3.7%
CCC(C)Sc1nnc(NC(=O)c2ccco2)s1 (stereo not drawn)	12.6µM*	i	i	-24.0%
COc1ccc(C(=O)CCC(=O)O)cc1	13.6%	i	i	1.6%
Cc1ccc(C(=O)C2CCN(C(=O)c3ccc(C)cc3)CC2)cc1	15.4%	i	i	-7.2%
COc1ccc(CCNc2ncnc3c2c(-c2ccccc2)cn3-c2ccc(Cl)cc2)cc1OC	u	14.1µM*	i	x
COc1ccccc1N1CCN(C(=O)c2ccc3c(Cl)c4c(nc3c2)CCCC4)CC1	20µM*	u	i	0.5%
CN(C(=O)Cn1c(=O)n(Cc2ccc(C(=O)NCc3ccc4c(c3)OCO4)cc2)c(=O)c2ccccc21)c1ccccc1	-22.3%	u	i	x
COc1ccc(S(=O)(=O)n2oc(=O)cc2-c2ccccc2)cc1OC	14.1µM*	i	i	u
Cc1ccccc1C(=O)Nc1cccc(C(=O)OCc2cc(=O)n3ccsc3n2)c1	3.4%	i	i	x
COc1ccccc1NC(=O)N(CCN1CCCC1)Cc1cc2cc(C)ccc2[nH]c1=O	-19.0%	i	i	1.4%
Cc1ccc(C2Nc3cccc4cccc(c34)N2)s1	10µM*	x	i	-10.2%
CCc1ccc(NCc2cc3ccc(OC)cc3n(CC(=O)Nc3ccccc3C)c2=O)cc1	25.3%	i	i	0.6%
O=C1c2cccnc2-c2ncccc21	2.2%	i	i	-11.9%
O=C(Nc1cccc(C(F)(F)F)c1)C1Cc2c(-c3ccc(Cl)cc3)ccnc2O1 (stereo not drawn)	20µM*	i	i	u
O=S(=O)(CC1NCCc2ccccc21)NCc1ccc(F)cc1 (stereo not drawn)	x	i	x	x
O=C(N/N=C/c1cccc2cccnc12)c1ccccc1O	-14.1%	i	u	22.4µM*
C=C(C)C(=O)N1CC2(CC(c3cccc(NC(=O)CC(c4ccccc4)c4ccccc4)c3)=NO2)C[C@H]1C(N)=O (stereo partly drawn)	-11.7%	31.6µM*	i	10.7%
Cc1ccc(C(=O)c2cn(CC(=O)Nc3ccc(C)cc3Cl)c3nc(C)ccc3c2=O)cc1	17.2%	i	i	x
SMILES	TDP-43 yeast inh	FUS suppressor	Abeta yeast res	aSyn rescue
NC(=O)[C@@H]1CC2(CC(c3cccc(NC(=O)COc4ccc(Cl)cc4)c3)=NO2)CN1C(=O)COc1ccc(Cl)cc1 (stereo partly drawn)	-22.3%	17.8µM*	i	1.2%
COC(=O)c1ccc(NC(=O)c2ccccc2OCC(=O)Nc2ccc(Br)cc2)cc1	x	x	x	-2.0%
CC(C)CC(COCc1ccc(Cl)cc1)N1CCN(C(=O)c2ccc(Cl)cc2Cl)CCC1=O (stereo not drawn)	25.1µM*	u	i	u
CCCCN(C)CCNC(=O)C1CCN(c2nc3ccc(CC)cc3s2)CC1	10.5%	i	i	x
CCOC(=O)CCCNC(=O)OCCCN1CCC2(CCC(c3ccccc3)CC2)C1=O (stereo not drawn)	x	i	x	x
Cc1ccccc1NC(=O)c1ccccc1-c1ccccc1	-11.3%	i	i	-4.3%
COC1=C(Br)C(=O)c2ncccc2C1=O	27.9%	x	i	15.8µM*
COc1cccc(-c2nnc(NC(=O)c3cccc(F)c3)o2)c1	u	i	i	12.8%
CC(=O)c1sc(NC(=O)c2ccc(Cn3cc(Br)cn3)o2)nc1C	-16.9%	i	i	-5.1%
CCCC1CCC(c2ccc(/C(N)=N/O)cc2)CC1 (stereo not drawn)	3.55µM*	i	i	-8.1%
CCCCCN(C(=O)CCC(=O)OC(C)C(=O)c1ccc(Cl)cc1)c1c(N)n(CCCC)c(=O)[nH]c1=O (stereo not drawn)	-3.6%	31.6µM*	i	1.5%
Cc1[nH]c2ccc(C(=O)N3CCN(c4ccccc4Cl)CC3)cc2c1C	20µM*	i	i	17.8µM*
COc1ccc(C(=O)O/N=C(\N)c2ccccc2)cc1	u	i	i	-68.5%
Oc1ccc(/C=N/Nc2ccc(C(F)(F)F)cn2)cc1	10µM*	i	u	-23.9%
